Hit rate of the full screen: of about 5,600 compounds, about 390 (7%) showed an effect of 50% or more. The full list was thinned out, with strong results kept by preference. Non-standard residues stand in square brackets, D forms with d. Residues, ends and D or L forms follow the SMILES beside them. dTrp(2-Me) = Cc1[nH]c2ccccc2c1C[C@@H](N)C(=O)O

Among the data in ChEMBL document CHEMBL4808148, “HDAC6 screening dataset using tau-based substrate in an enzymatic assay yields selective inhibitors and activators” (2021) are inhibition values, retold here.

In experiment [1] the target is T1, Protein deacetylase HDAC6 (Homo sapiens) (UniProt Q9UBN7).
T1 sequence (whole entry): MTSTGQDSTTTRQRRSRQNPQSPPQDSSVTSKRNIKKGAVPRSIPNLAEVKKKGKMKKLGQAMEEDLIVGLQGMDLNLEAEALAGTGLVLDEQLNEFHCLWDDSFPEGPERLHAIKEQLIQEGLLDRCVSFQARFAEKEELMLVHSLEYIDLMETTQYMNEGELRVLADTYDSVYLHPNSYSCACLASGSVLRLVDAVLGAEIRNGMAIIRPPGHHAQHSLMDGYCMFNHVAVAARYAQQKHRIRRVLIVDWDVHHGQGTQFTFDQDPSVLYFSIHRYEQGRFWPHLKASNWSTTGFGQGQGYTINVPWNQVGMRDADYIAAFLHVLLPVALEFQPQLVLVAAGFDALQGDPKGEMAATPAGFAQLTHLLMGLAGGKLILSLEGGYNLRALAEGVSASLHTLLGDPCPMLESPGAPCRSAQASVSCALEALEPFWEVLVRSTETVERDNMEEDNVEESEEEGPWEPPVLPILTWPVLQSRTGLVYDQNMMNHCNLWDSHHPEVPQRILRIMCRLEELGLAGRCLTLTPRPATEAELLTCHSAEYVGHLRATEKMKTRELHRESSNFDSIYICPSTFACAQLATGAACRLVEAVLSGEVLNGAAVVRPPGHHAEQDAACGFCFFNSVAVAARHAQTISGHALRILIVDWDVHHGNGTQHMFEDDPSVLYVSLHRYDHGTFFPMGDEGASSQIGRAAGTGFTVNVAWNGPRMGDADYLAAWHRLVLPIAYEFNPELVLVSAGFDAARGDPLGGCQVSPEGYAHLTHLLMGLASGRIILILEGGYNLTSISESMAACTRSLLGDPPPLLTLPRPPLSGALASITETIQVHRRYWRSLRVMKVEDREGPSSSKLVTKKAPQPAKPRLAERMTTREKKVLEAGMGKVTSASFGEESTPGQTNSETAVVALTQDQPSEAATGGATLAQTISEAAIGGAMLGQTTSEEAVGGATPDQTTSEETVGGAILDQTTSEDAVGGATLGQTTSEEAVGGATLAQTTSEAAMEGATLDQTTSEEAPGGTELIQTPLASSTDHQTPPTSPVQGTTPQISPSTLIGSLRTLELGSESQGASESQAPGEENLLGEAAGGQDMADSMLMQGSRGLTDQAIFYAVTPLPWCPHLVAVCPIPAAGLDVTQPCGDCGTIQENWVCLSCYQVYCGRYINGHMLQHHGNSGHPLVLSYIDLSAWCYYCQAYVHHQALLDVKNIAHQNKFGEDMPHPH
To be noted: at 10 µM.

In experiment [2] the target is Protein deacetylase HDAC6 (Homo sapiens) (UniProt Q9UBN7). The conditions noted are these: at 10 µM. This is another data set of the same source.

In general, inhibition refers to the change of the read-out against control, counted positive when it falls. In the case of `Nc1ncnc2c1nc(Br)n2[C@@H]1O[C@@H]2COP(=O)(O)O[C@H]2[C@H]1O`, the inhibition in experiment [1] is 4.67%.

For the compound `Cc1cc(NC(=O)Nc2ccc(F)c(F)c2)n(-c2ccccc2)n1`, the inhibition in experiment [1] was 23.6%.

For the compound `c1ccc(Oc2nc3ncnc-3c(NC3CCCCC3)[nH]2)cc1`, the inhibition in experiment [1] is -6.25%.

Take `CN1CCN(CCc2ccc(Cl)c(Cl)c2)CC1`: the inhibition in experiment [1] is 0.9%.

Consider `O=c1sn(-c2cccc3ccccc23)c(=O)n1Cc1ccccc1`, for which, in experiment [1], the inhibition stood at 83.4%.

Take `CCOC(=O)[C@H](CCc1ccccc1)N[C@@H](C)C(=O)N1[C@H](C(=O)O)C[C@H]2CCCC[C@@H]21`: in experiment [1], the inhibition was 3.93%.

As for `COc1ccccc1CC(=N)N1C[C@@H]2C(=O)CCC(c3ccccc3)(c3ccccc3)[C@@H]2C1`, in experiment [1], the inhibition came out at 5.85%.

Take `O=C(O)c1ccc(NC(=O)[C@H](Cc2ccc(O)cc2)NC(=O)c2ccccc2)cc1`: the inhibition in experiment [1] is 10.6%.

As to `O=C(/C=C/c1cccnc1)c1ccncc1`, the inhibition in experiment [1] was determined as 2.24%.

`O=C(Nc1ccc(Cl)nc1)c1ccc(Cl)cc1`: in experiment [1], the inhibition was 27.1%.

With `O=S(=O)(Cc1ccccc1)Nc1ccc(-c2ccc3c(cnn3-c3ccc(F)cc3)c2)c(C(F)(F)F)c1`, the inhibition in experiment [1] worked out at -8.14%.

Turning to `C=CC[N+]12CC[C@@]34c5ccccc5N5/C=C6/[C@H]7C[C@H]8[C@@]9(CC[N@@+]8(CC=C)C/C7=C/CO)c7ccccc7N(/C=C(/[C@@H](C[C@@H]31)/C(=C\CO)C2)[C@H]54)[C@@H]69` (stereo not given in full), in experiment [1], the inhibition turned out to be 31.2%.

With `Sc1nc2ccccc2s1`, the inhibition in experiment [1] was determined as 52.6%.

As to `CCOC(=O)COc1ccc2c(c1)C[C@@H](NC[C@H](O)c1cccc(Cl)c1)CC2`, the inhibition in experiment [1] was 16.8%.

Turning to `COc1cc(/C=C(\C#N)C(N)=O)cc(CSc2nc3ccccc3s2)c1O`, the inhibition in experiment [1] was found to be 17.9%.

Take `CCC(C)(C)C(=O)C(=O)N1CCC[C@H]1C(=O)OCCCc1cccnc1`: in experiment [1], the inhibition was -5.62%.

With `CN1CCN2c3c(cccc31)[C@@H]1CN(CCCC(=O)c3ccc(F)cc3)CC[C@@H]12`, in experiment [1], the inhibition came to -3.09%.

On to `O=C(NCc1ccccn1)Nc1nnc(-c2ccco2)o1`, for which, in experiment [1], the inhibition came out at 1.12%.

Turning to `N[C@H](C(=O)O)c1ccc(O)cc1`, in experiment [1], the inhibition was 4.75%.

With `CN(C)CCOC1=Cc2ccccc2Sc2ccc(Cl)cc21`, the inhibition in experiment [1] turned out to be 96.6%.

As for `C/C(O)=C(\C#N)C(=O)Nc1ccc(C(F)(F)F)cc1`, the inhibition in experiment [1] came out at 58%.

With `O=C(O)c1cc(=O)c2ccccc2o1`, the inhibition in experiment [1] turned out to be -1.55%.

Consider `Cn1c(=O)n(-c2ccc(C(C)(C)C#N)cc2)c2c3cc(-c4cnc5ccccc5c4)ccc3ncc21`, for which, in experiment [1], the inhibition is -9.93%.

Turning to `O=C(O)CCCc1ccccc1`, in experiment [1], the inhibition was 15.3%.

For the compound `c1ccc(NCc2ccc(CNc3ccccn3)cc2)nc1`, the inhibition in experiment [1] is -9.35%.

In the case of `CCC/C=C1\OC(=O)C2=C1CCC=C2`, the inhibition in experiment [1] turned out to be 39.5%.

With `Cn1ncc(Cl)c1-c1cc(C(=O)N[C@H](CN)Cc2cccc(F)c2)sc1Cl`, the inhibition in experiment [1] worked out at -7.69%.

As to `Cc1[nH]c2ccccc2c1C[C@@H](NC(=O)[C@@H](N)Cc1c[nH]cn1)C(=O)N[C@@H](C)C(=O)N[C@@H](Cc1c[nH]c2ccccc12)C(=O)N[C@H](Cc1ccccc1)C(=O)N[C@@H](CCCCN)C(N)=O` (H-H[dTrp(2-Me)]AW[dF]K-NH2), the inhibition in experiment [1] was -0.06%.

As to `O=C1C[C@@H](c2ccc(O)cc2)Oc2cc(O)ccc21`, in experiment [1], the inhibition is -5.99%.

For “ANTIMONY POTASSIUM TARTRATE TRIHYDRATE, CHEMBL2097098”, the inhibition in experiment [2] was 31.4%.

In the case of AURANOFIN, CHEMBL1366, in experiment [2], the inhibition was -8.98%.

For “BIS(MALTOLATO)OXOVANADIUM(IV), CHEMBL286447”, in experiment [2], the inhibition turned out to be 51.3%.

For “Antimonyl (potassium tartrate trihydrate), CHEMBL2097098”, in experiment [2], the inhibition is 13.3%.

Regarding `CC(C)C[C@@H](C(=O)N[C@H](C(=O)OC1CCCC1)c1ccccc1)[C@H](O)C(=O)NO`, the inhibition in experiment [1] was -7.78%.

As to `CC(C)C(=O)OC[C@@]1(N=[N+]=[N-])O[C@@H](n2ccc(N)nc2=O)[C@H](OC(=O)C(C)C)[C@@H]1OC(=O)C(C)C`, in experiment [1], the inhibition amounted to 10.6%.

Consider `O=C1N=C(NCc2cccs2)S/C1=C\c1ccc2ncccc2c1`, for which the inhibition in experiment [1] was found to be 68.2%.

`Cc1cc(CC(C)CC(C)(C)C)n(O)c(=O)c1` (stereo not given): in experiment [1], the inhibition came out at -5.15%.

For the compound VERTEPORFIN, CHEMBL5314346, the inhibition in experiment [2] is 22.2%.

Regarding `O=C(NC1CC1)c1cc(-c2cccs2)on1`, in experiment [1], the inhibition came out at 75.4%.

On to `O=C(OCC(O)CO)c1ccccc1Nc1ccnc2cc(Cl)ccc12` (stereo not given), for which the inhibition in experiment [1] was 94.8%.

As for `C/C=C1\C(=O)C[C@H]2[C@@H]3CCC4=CC(=O)CC[C@]4(C)[C@H]3CC[C@]12C`, the inhibition in experiment [1] is -4.59%.

For `C=C1C(=O)O[C@H]2[C@H]1CC/C(C)=C\CC[C@@]1(C)O[C@@H]21`, in experiment [1], the inhibition was 9.8%.

Turning to `Cc1ccc(C(=O)Nc2ccc(S(=O)(=O)O)c3cc(S(=O)(=O)O)cc(S(=O)(=O)O)c23)cc1NC(=O)c1cccc(NC(=O)Nc2cccc(C(=O)Nc3cc(C(=O)Nc4ccc(S(=O)(=O)O)c5cc(S(=O)(=O)O)cc(S(=O)(=O)O)c45)ccc3C)c2)c1`, the inhibition in experiment [1] was determined as 32.3%.

On to `COc1cc2c(cc1C(F)(F)F)N(C(=O)Nc1cc(F)cc(-c3cccnc3)c1)CC2`, for which, in experiment [1], the inhibition was -6.46%.

Consider `O=C1[C@H]2CCCC[C@H]2C(=O)N1CCCCN1CCN(c2nsc3ccccc23)CC1`, for which the inhibition in experiment [1] is 9.58%.

Take `O=c1c(O)c(-c2ccc(O)cc2)oc2cc(O)cc(O)c12`: the inhibition in experiment [1] was 98.8%.

For the compound `N[C@@H](CCNCc1ccc(Cl)cc1)C(=O)N1CCCCC1`, in experiment [1], the inhibition worked out at 0.96%.

On to `COc1ccc(-c2cc(=O)c3c(OC)c(OC)c(OC)c(OC)c3o2)cc1OC`, for which, in experiment [1], the inhibition was -2.26%.

`FC(F)c1nc2ccccc2n1-c1nc(N2CCOCC2)nc(N2CCOCC2)n1`: the inhibition in experiment [1] turned out to be 29.1%.

As to `CCN(CC)c1ccc(/C=N/NC(=O)c2ccc(O)cc2)cc1`, the inhibition in experiment [1] came out at 80%.
